# Data from PubChem BioAssay (Tox21).
# Inconclusive results are not listed. Where a call stands in place of a potency, no number is given. Active and inactive are the calls of the source. The call rests on the fitted dose curve.
# Biological target: Muscarinic acetylcholine receptor M1 (Homo sapiens) (UniProt P11229)
# Assay: Cholinergic receptor muscarinic 1 (CHRM1) small molecule antagonists, cell-based qHTS assay (AID 1963588); further: nearly all actives have a fitted effect of over 40% in size
# Details: CHRM1-CHO antagonist mode, calcium flux fluorescence; series mostly up to 61.5 µM
# Text: National Center for Advancing Translational Sciences [NCATS]
# Division of Preclinical Innovation [DPI]
# U.S. Environmental Protection Agency [EPA]
# National Institutes of Environmental Health Sciences [NIEHS]
# National Toxicology Program [NTP]
# U.S. Food and Drug Administration [FDA]
# The CHRM1 is a muscarinic receptor. This receptor plays a crucial role in learning and memory processes and has long been identified as a promising therapeutic target for the improvement of cognitive decline in Alzheimer's disease (AD). The CHRM1-CHO cell line stably expressing human muscarinic acetylcholine receptor M1 (CHRM1) can be used for screening agonists and antagonists of interactions between CHRM1 and its ligands. The CHRM1-CHO Calcium Flux Assay is a homogeneous fluorescence-based assay for detecting the intracellular calcium level using FDSS kinetic plate reader system.
# Tox21 Assay Protocol Summary:
# CHRM1-CHO cells were dispensed at 1000 cells/3uL/well in 1536-well black-clear bottom plates using a Multidrop Dispenser. After the assay plates were incubated at a 37 C/5% CO2 incubator for 18 h, 3 uL of Dye Loading Buffer was transferred to the assay plate by a Flying Reagent Dispenser. The assay plates were incubated at 37 C for 1h. For antagonist mode, 23 nL of compounds dissolved in DMSO, positive controls or DMSO only was transferred to the assay plate by a pin tool. After 5 min incubation at room temperature, 1.5 uL of acetylcholine at 50nM was added to each well. The fluorescence intensity in the plates was measured using FDSS 7000EX kinetic plate reader for 3 min at 1 sec intervals. Each test compound was measured at 15 concentrations in three independent runs.
# Potency means the concentration at half of the fitted maximal effect.
# Muscarinic acetylcholine receptor M1 (Homo sapiens), sequence (P11229 whole entry, looked up): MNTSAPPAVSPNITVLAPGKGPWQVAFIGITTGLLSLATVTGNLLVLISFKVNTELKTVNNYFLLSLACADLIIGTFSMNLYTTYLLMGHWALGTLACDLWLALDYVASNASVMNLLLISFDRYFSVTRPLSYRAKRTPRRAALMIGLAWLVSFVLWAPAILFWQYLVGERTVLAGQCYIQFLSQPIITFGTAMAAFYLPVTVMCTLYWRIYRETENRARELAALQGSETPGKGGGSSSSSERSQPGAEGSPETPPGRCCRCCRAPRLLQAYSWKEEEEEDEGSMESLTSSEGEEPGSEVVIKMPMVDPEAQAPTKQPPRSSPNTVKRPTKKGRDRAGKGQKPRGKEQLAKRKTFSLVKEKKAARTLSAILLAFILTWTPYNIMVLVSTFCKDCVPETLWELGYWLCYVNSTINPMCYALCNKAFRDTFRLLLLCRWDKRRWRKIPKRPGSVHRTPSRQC
Compound,Potency,"activity, negative = inhibition"
Oc1cccc2c(O)cccc12,inactive,–
Nc1cc(Cl)c([N+](=O)[O-])cc1O,inactive,–
c1cc(CCCc2ccncc2)ccn1,inactive,–
CC1CC(OC(=O)C(O)c2ccccc2)CC(C)(C)N1C (stereo not given),410 nM (active),–
COC(=O)C1=C(C)NC(C)=C(C(=O)O[C@@H]2CCCN(Cc3ccccc3)C2)[C@@H]1c1cccc([N+](=O)[O-])c1,inactive,–
CC(C)(C)c1ccc(OC2CCCCC2O)cc1 (stereo not given),inactive,–
COc1cc(-c2ccc(=O)[nH]n2)ccc1OC(F)F,inactive,–
CCCCCCCCCCCCOC(C)=O,inactive,–
CCCNC(C)(C)COC(=O)c1ccccc1,inactive,–
O=C(O)CNC(=O)c1ccccc1,inactive,–
CC(C)=CC(C)(C)C,inactive,–
c1cc(OCC2CO2)cc(OCC2CO2)c1 (stereo not given),inactive,–
CCCCCCCCCCCCCCCC(=O)OCC,inactive,–
CCCC1CCC(=O)CC1,inactive,–
CC1CCCCN1CCCOC(=O)c1ccc(OC2CCCCC2)cc1 (stereo not given),365 nM (active),–
C=CCN1C[C@H](C(=O)N(CCCN(C)C)C(=O)NCC)C[C@@H]2c3cccc4[nH]cc(c34)C[C@H]21,inactive,–
c1ccc(-c2nc[nH]c2-c2ccccc2)cc1,inactive,–
CN(C)CCCN1c2ccccc2Sc2ccc(C(F)(F)F)cc21,inactive,–
COc1cc2c(cc1OC)[C@@H]1CC(=O)[C@@H](CC(C)C)CN1CC2,inactive,–
CC(CN(CCN(CC(C)OCCO)CC(C)OCCO)CC(C)OCCO)OCCO (stereo not given),inactive,–

Compound,Potency,"activity, negative = inhibition"
O=C(Nc1ccc(Oc2ccc(Cl)cc2)c(Cl)c1)c1cc(I)cc(I)c1O,inactive,–
CC(=O)OCC(=O)NCCCOc1cccc(CN2CCCCC2)c1,inactive,–
NO,inactive,–
Cc1ccc2c(Br)cc(Br)c(O)c2n1,inactive,–
Cc1ccc(C(=O)O)cc1[N+](=O)[O-],inactive,–
Cc1ccc(C(C)OC(=O)C2(C)CCC(C(=O)O)C2(C)C)cc1 (stereo not given),inactive,–
Cc1c[nH]c(=S)[nH]c1=O,inactive,–
Cc1cc2c(C(C)C)c(O)c(O)c(C=O)c2c(O)c1-c1c(C)cc2c(C(C)C)c(O)c(O)c(C=O)c2c1O,inactive,–
OCCN1CCN(CCO)CC1,inactive,–
CC(Cc1ccccc1)(NC(=O)CN)c1ccccc1 (stereo not given),inactive,–
CCC(=O)OCCc1ccccc1,inactive,–
O=[N+]([O-])c1cc(N(CCO)CCO)ccc1NCCO,inactive,–
O=S(c1cc(Cl)cc(Cl)c1O)c1cc(Cl)cc(Cl)c1O,inactive,–
Nc1ccccn1,inactive,–
Nc1ccc(/C=C/c2ccc(N)cc2S(=O)(=O)O)c(S(=O)(=O)O)c1,–,18% [at 0.232 µM] (inactive)
C=C(C)C(=O)OCCCCCCCCCC,42400 nM (active),–
COc1cc(N)ccc1C,inactive,–
CCN(CC)c1ccc2c(-c3ccccc3C(=O)O)c3ccc(=[N+](CC)CC)cc-3oc2c1,inactive,–
C=O,inactive,–
CCCC(=O)OCC,inactive,–
